# For some assays here: Entries with a potency or affinity are not part of this list.
# How the values were obtained:
# Parameters in all cases: scale not given: direction of the effect not stated beside the values
# [1] = target: Protein translocase subunit SecA (Escherichia coli (strain K12)) (UniProt P10408); test: Assay to Identify E. coli SecA ATPase Inhibitors; assay type: functional; settings: 30 µM
# [2] = target: T1, Ubiquitin-activating enzyme e1, putative (Leishmania donovani (strain BPK282A1)) (UniProt E9BSI1); test: Leishmania donovani Ubiquitin Activating Enzyme (LdE1); assay type: functional; settings: 30 µM
# T1 sequence (whole entry): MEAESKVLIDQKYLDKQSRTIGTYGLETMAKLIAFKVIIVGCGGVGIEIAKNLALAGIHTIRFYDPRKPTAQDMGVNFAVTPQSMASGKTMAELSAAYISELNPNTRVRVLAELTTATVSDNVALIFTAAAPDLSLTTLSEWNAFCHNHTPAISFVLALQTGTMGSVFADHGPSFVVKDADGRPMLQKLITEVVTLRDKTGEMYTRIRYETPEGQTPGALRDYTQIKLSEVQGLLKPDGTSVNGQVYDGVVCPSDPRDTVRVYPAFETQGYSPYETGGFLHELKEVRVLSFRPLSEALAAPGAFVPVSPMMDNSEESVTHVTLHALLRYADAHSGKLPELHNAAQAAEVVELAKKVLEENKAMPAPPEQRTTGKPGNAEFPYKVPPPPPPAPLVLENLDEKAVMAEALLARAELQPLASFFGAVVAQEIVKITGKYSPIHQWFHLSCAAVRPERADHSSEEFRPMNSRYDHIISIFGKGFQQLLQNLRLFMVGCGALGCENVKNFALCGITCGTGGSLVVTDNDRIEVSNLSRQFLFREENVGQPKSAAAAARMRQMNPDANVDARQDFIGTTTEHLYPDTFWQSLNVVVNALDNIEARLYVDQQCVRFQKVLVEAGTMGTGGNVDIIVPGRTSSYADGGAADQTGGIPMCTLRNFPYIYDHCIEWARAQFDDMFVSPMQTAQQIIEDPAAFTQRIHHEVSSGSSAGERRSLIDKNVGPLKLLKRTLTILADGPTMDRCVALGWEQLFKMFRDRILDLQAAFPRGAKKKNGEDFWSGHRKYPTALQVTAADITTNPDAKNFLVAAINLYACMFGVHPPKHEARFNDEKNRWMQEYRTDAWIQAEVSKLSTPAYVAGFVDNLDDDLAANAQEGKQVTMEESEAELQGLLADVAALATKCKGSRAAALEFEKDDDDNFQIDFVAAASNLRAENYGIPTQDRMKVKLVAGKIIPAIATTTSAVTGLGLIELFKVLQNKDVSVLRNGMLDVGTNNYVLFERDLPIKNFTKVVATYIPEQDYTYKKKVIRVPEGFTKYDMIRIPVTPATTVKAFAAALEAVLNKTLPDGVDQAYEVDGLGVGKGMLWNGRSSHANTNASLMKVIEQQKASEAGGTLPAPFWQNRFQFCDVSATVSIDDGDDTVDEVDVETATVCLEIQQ
# [3] = target: AMP-activated protein kinase, AMPK (Homo sapiens) (UniProt P54646+O43741+P54619+Q9UGJ0+Q9Y478+Q13131+Q9UGI9); test: AMP-dependent Kinase enzyme assay. An in vitro enzyme assay that detects ADP turnover that is directly proportional to AMPK activity. This uses naive AMPK that is activated during the assay with MK-8722; assay type: functional; settings: 30 µM
# [4] = target: Sialic acid-binding Ig-like lectin 9 (Homo sapiens) (UniProt Q9Y336); test: Hs-Siglec9 ALPHAscreen SOP 20170721; settings: 10 µM
# Trypanosoma cruzi = test: Trypanosoma cruzi phosphomannomutase and mannose-1-phosphate guanylyltransferase assay; assay type: functional; settings: 10 µM
# [5] = target: T2, Arginase-2, mitochondrial (Homo sapiens) (UniProt P78540); test: in vitro enzyme assay to detect the production of urea directly proportional to the activity of Arginase II; assay type: functional; settings: 33.3 µM; further: in the data most compounds retested in dose-response had high values
# T2 sequence (whole entry): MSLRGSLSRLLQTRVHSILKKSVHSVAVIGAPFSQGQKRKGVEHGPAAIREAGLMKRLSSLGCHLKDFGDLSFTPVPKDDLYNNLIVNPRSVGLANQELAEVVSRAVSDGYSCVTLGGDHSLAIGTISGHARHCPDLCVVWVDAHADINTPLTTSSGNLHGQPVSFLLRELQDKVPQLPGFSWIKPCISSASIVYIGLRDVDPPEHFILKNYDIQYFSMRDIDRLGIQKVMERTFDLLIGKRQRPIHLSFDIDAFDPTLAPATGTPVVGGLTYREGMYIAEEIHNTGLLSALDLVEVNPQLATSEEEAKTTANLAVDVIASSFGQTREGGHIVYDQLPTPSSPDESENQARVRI
# [6] = target: T3, Proteasome subunit beta (Trypanosoma cruzi) (UniProt O96673); test: Trypanosoma cruzi proteasome chymotrypsin-like activity (TcProtChymo) assay.; further: in the data most compounds retested in dose-response had high values; assay type: functional; settings: 9.37 µM
# T3 sequence (whole entry): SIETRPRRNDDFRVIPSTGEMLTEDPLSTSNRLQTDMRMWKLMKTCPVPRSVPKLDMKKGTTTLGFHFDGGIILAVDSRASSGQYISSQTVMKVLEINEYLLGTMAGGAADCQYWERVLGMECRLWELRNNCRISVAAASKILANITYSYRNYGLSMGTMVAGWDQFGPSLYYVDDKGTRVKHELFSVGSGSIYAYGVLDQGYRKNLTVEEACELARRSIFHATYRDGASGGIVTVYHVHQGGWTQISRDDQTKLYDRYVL
# Homo sapiens = species on record: Homo sapiens; test: To identify inhibition of the IFN signalling (Jak-Stat) pathway via expression of an eGFP reporter gene under the control of an IFN-stimulated response element (ISRE) containing MxA promoter.; assay type: functional; settings: 30 µM
# [7] = target: T4, Tyrosyl-tRNA synthetase, putative (Trypanosoma cruzi (strain CL Brener)) (UniProt Q4DSP6); test: Trypanosoma cruzi tyrosyl tRNA synthetase (TcYRS) _High Tyrosine SOP; assay type: functional; settings: 30 µM; further: in the data most compounds retested in dose-response had high values
# T4 sequence (whole entry): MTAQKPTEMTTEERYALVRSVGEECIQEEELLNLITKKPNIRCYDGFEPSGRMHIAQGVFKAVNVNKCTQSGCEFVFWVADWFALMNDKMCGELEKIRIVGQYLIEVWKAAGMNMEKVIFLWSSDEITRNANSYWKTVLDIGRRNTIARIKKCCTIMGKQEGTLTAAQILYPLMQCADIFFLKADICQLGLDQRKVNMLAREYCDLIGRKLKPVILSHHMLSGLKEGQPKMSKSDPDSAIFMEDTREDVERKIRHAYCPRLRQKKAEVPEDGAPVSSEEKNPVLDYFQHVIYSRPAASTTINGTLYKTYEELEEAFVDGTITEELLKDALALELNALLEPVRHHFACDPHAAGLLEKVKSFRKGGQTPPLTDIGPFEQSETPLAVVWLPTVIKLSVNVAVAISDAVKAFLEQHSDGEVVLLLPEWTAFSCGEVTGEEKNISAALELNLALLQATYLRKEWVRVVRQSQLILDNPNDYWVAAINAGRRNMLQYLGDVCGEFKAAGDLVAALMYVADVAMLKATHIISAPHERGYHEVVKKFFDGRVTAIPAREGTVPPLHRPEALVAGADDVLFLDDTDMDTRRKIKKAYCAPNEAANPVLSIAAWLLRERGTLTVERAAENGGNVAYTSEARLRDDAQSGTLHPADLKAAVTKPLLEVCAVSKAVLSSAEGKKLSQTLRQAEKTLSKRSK
# [8] = target: T4, Tyrosyl-tRNA synthetase, putative (Trypanosoma cruzi (strain CL Brener)); test: Trypanosoma cruzi tyrosyl tRNA synthetase (TcYRS) SOP; assay type: functional; settings: 30 µM
# [9] = target: Chromo domain-containing protein 1 (Saccharomyces cerevisiae (strain ATCC 204508 / S288c) (Baker's yeast)) (UniProt P32657); test: ScCHD-1 Enzyme Inhibition Assay; assay type: functional; settings: 30 µM; further: in the data most compounds retested in dose-response had high values
# Sequence of Chromo domain-containing protein 1 (Saccharomyces cerevisiae (strain ATCC 204508 / S288c) (Baker's yeast)) (P32657 whole entry, the tested form may be a part): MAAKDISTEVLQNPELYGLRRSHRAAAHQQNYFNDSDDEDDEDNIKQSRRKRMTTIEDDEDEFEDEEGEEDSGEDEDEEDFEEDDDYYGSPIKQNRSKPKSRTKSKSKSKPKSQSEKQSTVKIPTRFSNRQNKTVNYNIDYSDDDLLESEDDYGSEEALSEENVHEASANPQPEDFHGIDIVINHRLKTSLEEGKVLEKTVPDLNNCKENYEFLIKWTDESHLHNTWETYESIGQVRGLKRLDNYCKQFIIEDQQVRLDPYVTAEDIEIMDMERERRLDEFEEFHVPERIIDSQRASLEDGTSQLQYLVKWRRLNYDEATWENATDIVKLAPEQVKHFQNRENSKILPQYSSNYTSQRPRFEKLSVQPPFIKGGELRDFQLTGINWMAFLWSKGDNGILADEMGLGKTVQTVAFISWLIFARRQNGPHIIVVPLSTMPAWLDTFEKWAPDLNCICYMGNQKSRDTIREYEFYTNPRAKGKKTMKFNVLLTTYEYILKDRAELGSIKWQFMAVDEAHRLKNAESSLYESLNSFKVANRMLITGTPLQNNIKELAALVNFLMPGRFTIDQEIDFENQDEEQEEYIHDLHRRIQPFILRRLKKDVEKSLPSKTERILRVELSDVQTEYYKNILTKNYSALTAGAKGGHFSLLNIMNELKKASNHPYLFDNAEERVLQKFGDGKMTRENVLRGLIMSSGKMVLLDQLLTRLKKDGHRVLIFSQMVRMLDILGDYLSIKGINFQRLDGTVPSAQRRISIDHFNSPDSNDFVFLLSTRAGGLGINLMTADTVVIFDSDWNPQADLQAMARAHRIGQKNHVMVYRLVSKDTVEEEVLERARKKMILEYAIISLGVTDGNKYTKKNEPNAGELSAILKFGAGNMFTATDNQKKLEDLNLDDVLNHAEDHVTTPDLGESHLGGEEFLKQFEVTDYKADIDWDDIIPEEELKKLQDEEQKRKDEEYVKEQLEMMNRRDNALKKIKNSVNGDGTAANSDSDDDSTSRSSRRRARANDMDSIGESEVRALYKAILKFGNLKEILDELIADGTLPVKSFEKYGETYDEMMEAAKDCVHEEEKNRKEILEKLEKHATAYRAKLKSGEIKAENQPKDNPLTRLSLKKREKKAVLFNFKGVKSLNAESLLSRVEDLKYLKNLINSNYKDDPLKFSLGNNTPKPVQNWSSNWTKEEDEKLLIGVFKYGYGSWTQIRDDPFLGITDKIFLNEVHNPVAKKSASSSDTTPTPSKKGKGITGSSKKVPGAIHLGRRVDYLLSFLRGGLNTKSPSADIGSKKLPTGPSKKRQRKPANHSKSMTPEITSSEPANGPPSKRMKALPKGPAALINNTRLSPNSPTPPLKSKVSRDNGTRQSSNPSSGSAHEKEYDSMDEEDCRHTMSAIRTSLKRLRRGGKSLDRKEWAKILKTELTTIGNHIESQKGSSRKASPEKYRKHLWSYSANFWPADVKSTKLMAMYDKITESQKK
# Sequence of Protein translocase subunit SecA (Escherichia coli (strain K12)) (P10408 whole entry): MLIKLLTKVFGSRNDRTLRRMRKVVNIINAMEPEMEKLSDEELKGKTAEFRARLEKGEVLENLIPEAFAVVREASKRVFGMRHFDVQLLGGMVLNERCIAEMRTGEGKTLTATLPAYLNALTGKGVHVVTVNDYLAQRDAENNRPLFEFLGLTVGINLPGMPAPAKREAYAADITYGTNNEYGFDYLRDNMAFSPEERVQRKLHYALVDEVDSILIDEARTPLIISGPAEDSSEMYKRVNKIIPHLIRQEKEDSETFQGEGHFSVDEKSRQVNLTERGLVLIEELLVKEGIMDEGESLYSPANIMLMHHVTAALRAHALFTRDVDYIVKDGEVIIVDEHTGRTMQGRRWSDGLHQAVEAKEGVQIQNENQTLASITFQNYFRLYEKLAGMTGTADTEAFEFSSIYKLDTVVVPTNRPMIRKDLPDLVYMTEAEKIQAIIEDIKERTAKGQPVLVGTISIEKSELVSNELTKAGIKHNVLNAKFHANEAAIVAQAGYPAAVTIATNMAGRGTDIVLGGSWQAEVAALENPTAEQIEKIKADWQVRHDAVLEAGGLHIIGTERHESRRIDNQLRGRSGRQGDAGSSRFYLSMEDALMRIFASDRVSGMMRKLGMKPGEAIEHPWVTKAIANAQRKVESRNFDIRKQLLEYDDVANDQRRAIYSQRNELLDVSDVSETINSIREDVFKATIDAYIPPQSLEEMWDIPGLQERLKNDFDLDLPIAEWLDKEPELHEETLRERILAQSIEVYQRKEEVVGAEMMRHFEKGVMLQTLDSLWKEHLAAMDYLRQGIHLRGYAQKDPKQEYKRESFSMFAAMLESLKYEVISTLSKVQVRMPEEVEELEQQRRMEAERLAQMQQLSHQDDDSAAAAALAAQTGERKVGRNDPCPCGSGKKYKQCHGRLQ
# Sequence of Sialic acid-binding Ig-like lectin 9 (Homo sapiens) (Q9Y336 whole entry): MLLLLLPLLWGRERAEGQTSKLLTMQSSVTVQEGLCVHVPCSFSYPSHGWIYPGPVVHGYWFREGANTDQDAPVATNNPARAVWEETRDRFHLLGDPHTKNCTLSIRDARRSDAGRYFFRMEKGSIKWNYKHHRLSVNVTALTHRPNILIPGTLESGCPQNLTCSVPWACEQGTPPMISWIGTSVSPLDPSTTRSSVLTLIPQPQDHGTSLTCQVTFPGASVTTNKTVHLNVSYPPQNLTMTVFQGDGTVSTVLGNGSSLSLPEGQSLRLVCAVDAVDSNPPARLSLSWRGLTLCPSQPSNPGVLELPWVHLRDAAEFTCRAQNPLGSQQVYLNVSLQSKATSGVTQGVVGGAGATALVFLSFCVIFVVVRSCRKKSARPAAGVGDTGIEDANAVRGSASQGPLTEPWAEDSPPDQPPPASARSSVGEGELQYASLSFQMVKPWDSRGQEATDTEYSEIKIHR
SMILES,Percent Effect [1],Percent Effect [2],Percent Effect [3],Percent Effect [4],Percent Effect (Trypanosoma cruzi),Percent Effect [5],Percent Effect [6],Percent Effect (Homo sapiens),Percent Effect [7],Percent Effect [8],Percent Effect [9]
COCC1CN(C(=O)c2ccnnc2)Cc2c1cnn2C (configuration not stated),-3.58%,-5.33%,7.75%,-1.95%,4.33%,-3.5%,9.6%,9.47%,4.25%,1.28%,-4.09%
COCCC1COC2(CCN(C(=O)c3ccco3)CC2)C1 (configuration not stated),-2.43%,13.3%,5.93%,0.194%,-0.787%,3.5%,0.264%,0.48%,8.51%,16.7%,-2.69%
CS(=O)(=O)N1CCC(C(=O)NCCNc2ncccn2)CC1,-3.08%,10.8%,2.54%,-1.9%,8.45%,-7.21%,14.2%,14.8%,6.93%,15.8%,-3.22%
CC(C)n1c(C2CCCN(Cc3ccnn3C)C2)nc2ccccc21 (configuration not stated),-5.27%,5.33%,6.84%,4.6%,6.5%,-1.63%,6.78%,18.1%,2.13%,14.1%,-3.27%
Cc1occc1C(=O)N1CCc2c(COCC3CC3)cncc2C1,-1.99%,18.9%,-0.121%,-6.57%,3.03%,7.96%,26.8%,13.8%,10.8%,20.5%,-0.136%
Cn1ccnc1CN1CC[C@@H](NS(C)(=O)=O)[C@@H]1Cc1cccnc1,-2.5%,8.11%,-0.0396%,-7.99%,-6.35%,-2.23%,18.6%,11.3%,2.16%,10.3%,-5.81%
OC(COCc1ccccc1Cl)CN1CC(n2cccn2)C1 (configuration not stated),1.1%,-15.8%,3.43%,-0.349%,-1.5%,6.9%,14.5%,9.39%,4.41%,0%,-9.18%
Cc1nc(C2CCCN2Cc2nnc(C3CC3)o2)no1 (configuration not stated),-2%,2.7%,4.19%,3.15%,-1.21%,-0.554%,17.2%,16.6%,9.9%,18.3%,-3.91%
CN(C)C(=O)N1C[C@@H]2CC[C@H](C1)N(Cc1ccc3nsnc3c1)C2,-2.91%,-1.39%,-8.41%,-5.35%,-2.04%,4.42%,13.2%,-11.8%,0%,2.56%,-0.102%
Fc1ccc(CN2CCCN(Cc3cscn3)CC2)cc1,-1.59%,18.2%,-0.0725%,-10.1%,-1.27%,1.05%,9.46%,30.6%,8.57%,25.9%,-21.9%
CCN1CCN(C2CCN(Cc3noc(C)n3)CC2)C1=O,-5.08%,25.3%,-3.66%,-5.18%,1.98%,0.38%,5.16%,-0.161%,7.39%,21.5%,-6.23%
COc1ccc(CNCC(C)Oc2ccccn2)cc1Br (configuration not stated),0.219%,17.3%,-6.72%,0.831%,5.3%,-4.75%,9.8%,3.97%,11.6%,12.8%,-11.9%
CC(NC(=O)NCCCOC1CCCCC1)c1nncn1C (configuration not stated),-0.354%,2.7%,-2.09%,21.6%,4.18%,-1.29%,16.2%,5.68%,3.96%,25.6%,-7.07%
CCOc1cccc2c1OCC(C(=O)NS(=O)(=O)c1ccc(Cl)cc1)=C2,-8.58%,-2.7%,102%,7.55%,-5%,-5.61%,-2.52%,18.9%,-23.1%,-33.3%,-6.64%
COc1ccccc1CC1CCCN(CCC#N)C1 (configuration not stated),-3.04%,5.2%,-0.847%,2.02%,3.82%,4.42%,-6.39%,8.44%,2.86%,11.8%,-9.24%
Cc1ccc(CC(=O)NC(C)C(=O)N2CCS(=O)(=O)CC2)cc1 (configuration not stated),-6.49%,0%,-3.26%,4.88%,-2.9%,-1.91%,10.2%,1.44%,3.7%,2.44%,-3.12%
O=C(CCc1cccs1)N1CCCCC1Cn1cccn1 (configuration not stated),-6.87%,10.4%,-2.34%,-15.4%,5.19%,-1.47%,10.4%,1.69%,5.71%,21.2%,-15.9%
Cc1cnn(CC(C)NCc2csc(-c3ccsc3)n2)c1 (configuration not stated),-3.78%,-3.8%,-1.07%,0.382%,0.923%,-1.94%,28.1%,12.5%,6.25%,12.7%,-20.9%
Cn1nccc1CNC(=O)Nc1cc(C(F)(F)F)c[nH]c1=O,-2.37%,7.89%,-1.77%,11.9%,2.44%,8.43%,4.51%,0.842%,6.37%,12.2%,-9.48%
CCC(=O)N1CCN(Cc2cc(-c3ccncc3)nn2C)CC1,-5.35%,-6.76%,12.8%,5.24%,-3.56%,-1.62%,5.77%,-3.21%,4.3%,-1.3%,-2.41%
O=C(c1ccccn1)N1C[C@@H]2CC[C@H](C1)N(C(=O)CCc1ccsc1)C2,-0.66%,7.79%,1.47%,8.15%,-4.82%,-5.52%,13.3%,5.27%,7.53%,13.6%,-2.49%
COc1ccc(C(O)CNc2c(C#N)c(=O)n(C)c(=O)n2C)cc1 (configuration not stated),0.0916%,12.7%,4.15%,-13.6%,-6.33%,5.32%,2.87%,9.61%,5.42%,11.4%,-5.56%

# — ChEMBL document CHEMBL3988442, “University of Dundee, Small-Polar-MMV Screening Library” (2021)
